High-throughput results as filed in PubChem BioAssay.
HT1080 IDH1KD tx – toxicity to HT-1080 IDH1 knockdown cells (counter line) | HT-1080 IDH1 knockdown viability, ATP luminescence, 48 h | Potency, µM (top dose mostly 46.1 µM), inactives show at the top dose activity, negative = toxicity, actives largely listed as cytotoxic | actives 2% (n = 360,000) | AID 686971;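 note: potency is the fitted concentration of half-maximal effect; 0% = DMSO wells and -100% = cell-free medium wells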
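After a 2 h attachment period, IDH1KD HT-1080 cells took pin-transferred compound for 48 h at 37 °C; ATP-based luminescence after 10 min room-temperature reagent incubation reported viability.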
TDP1 cell noCPT – qHTS for Inhibitors of human tyrosyl-DNA phosphodiesterase 1 (TDP1): qHTS in cells in absence of CPT; DT40 Tdp1-/- hTDP1 cells, no CPT, ATP luminescence, 48 h; Potency, µM (doses to about 46.2 µM), for inactives: top-dose activity change, negative = growth inhibition, usual class: inhibitors; actives 15% (n = 420,000); AID 686978, 2013; note: potency is the fitted concentration of half-maximal effect; nearly all actives have a fitted effect of over 55% in size
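Readout: luminescence from CellTiter-Glo after 30 min in the dark at RT. Cells: DT40 Tdp1-/- with stable hTDP1, 400/well. Exposure: compounds alone, ≥48 hr, 37 °C.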
DT40 TDP1 CPT – DT40-hTDP1 cell growth loss with CPT. chicken DT40 Tdp1-/-;hTDP1 cells + 20 nM CPT, ATP luminescence, 48 h. Potency, µM (highest dose often 46.2 µM), inactives show at the top dose activity change, negative = growth inhibition, hits mostly inhibitors. actives 12% (n = 420,000). AID 686979; note: potency is the fitted concentration of half-maximal effect; nearly all actives have a fitted effect of over 55% in size
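Chicken DT40 Tdp1-/- cells complemented with human TDP1, 400 cells/well, exposed to compounds plus 20 nM camptothecin for at least 48 h at 37 C; viability read as ATP content by CellTiter-Glo luminescence.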
IL1B secr inh – inhibitors of inflammasome signaling (IL-1 beta secretion). actives 4.7% (n = 360,000). THP-1 LPS/ATP IL-1B secretion, AlphaLISA, 16 h; active compounds read low. activity change, % at 57.5 µM; in the data active = activity change below about -50%; inconclusive = mostly about -30% to -49%
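THP-1 cells pretreated 1 hr with compounds (up to 57.5 uM final), then stimulated with LPS (250 ng/mL final) plus ATP (1.25 mM final); secreted IL-1B measured by AlphaLISA after 16 hr, decreased signal indicating inhibition.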
uPA generation – blocks generation of uPA at the cell surface; cell surface uPA generation assay, qHTS; Potency, µM (top dose mostly 38.3 µM), inactives show top-dose activity change, negative = inhibition, actives largely listed as inhibitors; actives 0.31% (n = 330,000); AID 540303; active = well fitted inhibition curve with a large enough effect; inconclusive = small, poorly fitted or top-dose-only effect; inactive = no such curve, though single readings can be large or run the other way; tested in mouse RAW 264.7 cells; note: potency is the fitted concentration of half-maximal effect; nearly all actives have a fitted effect of over 55% in size
HT1080NT lethal – kills 2HG-producing HT-1080-NT fibrosarcoma cells; HT-1080-NT fibrosarcoma viability, CellTiter-Glo ATP luminescence, 48 h; Potency, µM (highest dose often 46.1 µM), inactives show at the top dose activity, negative = less viability, hits mostly cytotoxic; actives 1.6% (n = 360,000); AID 686970;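 note: NT is the 2HG producing partner of a matched IDH1 knockdown line; potency is the fitted concentration of half-maximal effect; 0% = DMSO-treated cells and -100% = media-only wells without cells; nearly all actives have a fitted effect of over 55% in size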
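HT-1080-NT; 750 cells/well; 5% FBS RPMI; 48 h compound, 37 degrees C; CellTiter-Glo luminescence; curve fitting and curve-class assignment.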
* marks the source's active call; other numbers are inactive results; ! = not active in a repeat; [ ] = another dose, or the depositor's remark. Most compounds without a hit are left out; they make up all but 19% or so of the library. Unless noted, calls come from the whole dose curve; as a rule, active = well fitted curve in the direction sought with a large enough effect; inconclusive = small, poorly fitted or top-dose-only effect, or another doubt; inactive = no such curve, though single readings can be large; an effect the other way counts as inactive or inconclusive. Unless noted, % is set by controls: 0 for no effect and ±100 for the full control effect.

How did Cc1ccccc1C(=O)Nc1ccc(C(=O)N/N=C/c2ccc(O)cc2)cc1 do in these assays?
HT1080 IDH1KD tx: inconclusive; TDP1 cell noCPT: inconclusive; DT40 TDP1 CPT: inconclusive; IL1B secr inh: -99*; uPA generation: -2%; HT1080NT lethal: 8.2µM*

How did O=C(CCc1ccccc1)NC(=S)Nc1ccc(S(=O)(=O)N2CCOCC2)cc1 do in these assays?
HT1080 IDH1KD tx: -27%; TDP1 cell noCPT: 16µM*; DT40 TDP1 CPT: inconclusive; IL1B secr inh: 2; uPA generation: -5%; HT1080NT lethal: -10%

What do the screens show for `Cc1ccc(C)c(C(=O)Nc2nc3ccccc3[nH]2)c1`?
HT1080 IDH1KD tx: 16%; TDP1 cell noCPT: 2.3µM*; DT40 TDP1 CPT: inconclusive; IL1B secr inh: 5; uPA generation: -11%; HT1080NT lethal: 17%

What do the screens show for `COc1ccc(CN(C(=O)c2snc(C(N)=O)c2N)C(C(=O)NC2CCCC2)c2ccc(OC)c(OC)c2)cc1` (stereo not drawn)?
HT1080 IDH1KD tx: -1%; TDP1 cell noCPT: inconclusive; DT40 TDP1 CPT: inconclusive; IL1B secr inh: -21; uPA generation: -4%; HT1080NT lethal: 3%

Results for CCOc1ccc(-c2c(C(=O)N/N=C/C3CC=CCC3)nnn2-c2nonc2N)cc1 (stereo not drawn) ?
HT1080 IDH1KD tx: -3%; TDP1 cell noCPT: 16%; DT40 TDP1 CPT: 2%; IL1B secr inh: 8; uPA generation: 7%; HT1080NT lethal: 3%

What do the screens show for `Cc1ccc2c(c1)c1c(c(=O)n(-c3cccc(Cl)c3)c(=O)n1CC(=O)Nc1c(C)cccc1C)n2C`?
TDP1 cell noCPT: 0%; DT40 TDP1 CPT: -7%

Results for CC(=O)NO ?
HT1080 IDH1KD tx: 16%; TDP1 cell noCPT: 1.7µM*!; DT40 TDP1 CPT: inconclusive; IL1B secr inh: 15; uPA generation: 15%; HT1080NT lethal: 46%

How did CCOc1cccc(C(=O)Nc2c(C(=O)c3ccc(OC)cc3)oc3ccccc23)c1 do in these assays?
TDP1 cell noCPT: 15%; DT40 TDP1 CPT: -4%

What do the screens show for `O=C(c1ccc2c(c1)OCO2)N(Cc1ccco1)C1(C(=O)NC2CCCCC2)CCCCC1`?
HT1080 IDH1KD tx: -21%; TDP1 cell noCPT: 16µM*; DT40 TDP1 CPT: 12µM*; IL1B secr inh: 0; uPA generation: -2%; HT1080NT lethal: -10%

What do the screens show for `CC(C)COc1ccc(C(=O)Nc2onc3c2CCCC3)cc1`?
TDP1 cell noCPT: 23µM*; DT40 TDP1 CPT: 13µM*

Results for CCOC(=O)C1=C(COc2ccc(C)cc2)NC(=O)NC1c1cc(C)ccc1C (stereo not drawn) ?
HT1080 IDH1KD tx: 10%; TDP1 cell noCPT: 12µM*; DT40 TDP1 CPT: 23µM*; IL1B secr inh: 19; uPA generation: 6%; HT1080NT lethal: 12%

What do the screens show for `Cc1ccc2nc(Cl)c(/C=N/n3c(C)nnc3C)cc2c1`?
HT1080 IDH1KD tx: 12%; TDP1 cell noCPT: 21µM*; DT40 TDP1 CPT: inconclusive; IL1B secr inh: 28; uPA generation: 1%; HT1080NT lethal: 7%

What do the screens show for `O=C1C(c2ccccc2)C(c2ccccc2)NC(c2ccccc2)C1c1ccccc1` (stereo not drawn)?
HT1080 IDH1KD tx: -26%; TDP1 cell noCPT: 23µM*; DT40 TDP1 CPT: inconclusive; IL1B secr inh: 17; uPA generation: 4%; HT1080NT lethal: -19%

What do the screens show for `Cc1ccc2c(C)nc(Nc3nc(CSc4nc5ccccc5s4)cc(=O)[nH]3)nc2c1`?
HT1080 IDH1KD tx: 8%; TDP1 cell noCPT: 5.2µM*; DT40 TDP1 CPT: inconclusive; IL1B secr inh: 16; uPA generation: -2%; HT1080NT lethal: 9%

Results for CN1CCN(C(=O)Cn2c(-c3cccs3)cc3cc(Cl)ccc32)CC1 ?
TDP1 cell noCPT: 23µM*; DT40 TDP1 CPT: inconclusive

How did CC(=O)c1ccc(N(C(=O)c2csnn2)C(C(=O)NC2CCCC2)c2ccccc2)cc1 (stereo not drawn) do in these assays?
HT1080 IDH1KD tx: -5%; TDP1 cell noCPT: -18%; DT40 TDP1 CPT: 0%; IL1B secr inh: 2; uPA generation: -17%; HT1080NT lethal: -2%

What do the screens show for `C/C(O)=C(/C#N)c1nc2ccccc2[nH]1`?
HT1080 IDH1KD tx: -1%; TDP1 cell noCPT: inconclusive; DT40 TDP1 CPT: inconclusive; IL1B secr inh: -14; uPA generation: -2%; HT1080NT lethal: 0%

How did COc1ccc(S(=O)(=O)NCCc2csc3nc(-c4cccc(C)c4)nn23)cc1F do in these assays?
TDP1 cell noCPT: 21µM*; DT40 TDP1 CPT: inconclusive

What do the screens show for `CCOC(=O)N1CCC(NC(=O)c2cc(C(=O)Nc3ccc(F)cc3F)ccc2CO)CC1`?
HT1080 IDH1KD tx: 4%; TDP1 cell noCPT: -24%; DT40 TDP1 CPT: -25%; IL1B secr inh: 3; uPA generation: 3%; HT1080NT lethal: inconclusive

What do the screens show for `CCn1nc(C)c(CN2CCCC(CO)(Cc3cccc(Cl)c3)C2)c1C` (stereo not drawn)?
HT1080 IDH1KD tx: 0%; TDP1 cell noCPT: 16µM*; DT40 TDP1 CPT: inconclusive; IL1B secr inh: -2; uPA generation: -13%; HT1080NT lethal: -2%

How did CC(=O)c1nnn(-c2nc(C#N)nc(N3CCOCC3)n2)c1C do in these assays?
TDP1 cell noCPT: inconclusive; DT40 TDP1 CPT: -1%

Results for C=C1c2ccccc2NC(=S)N1Cc1ccc2c(c1)OCO2 ?
HT1080 IDH1KD tx: -10%; TDP1 cell noCPT: 4.1µM*; DT40 TDP1 CPT: -27%; IL1B secr inh: -18; uPA generation: -3%; HT1080NT lethal: 0%

What do the screens show for `O=c1[nH]nc(-c2ccc[nH]2)[nH]1`?
HT1080 IDH1KD tx: -2%; TDP1 cell noCPT: 0%; DT40 TDP1 CPT: -4%; IL1B secr inh: -6; HT1080NT lethal: -7%

What do the screens show for `CC(C)NC(=O)Cn1c(=O)nc(-c2ccccc2F)c2cc(Cl)ccc21`?
TDP1 cell noCPT: 7.3µM*; DT40 TDP1 CPT: -65%
